Hits are enriched below; roughly 12% of the tested compounds scored in any of these assays.
BAZ2B inh = qHTS Assay for Inhibitors of BAZ2B | Bromodomain adjacent to zinc finger domain protein 2B (Homo sapiens), Q9UIF8 | AlphaScreen BAZ2B-H3K14Ac peptide displacement | Potency, µM (series often up to 114 µM), for inactives: at the highest dose activity change, negative = inhibition, hits mostly inhibitors | actives 4.4% (n = 360,000) | AID 504333, 2011; further: on the % scale 0 is the no-effect control and ±100 the full control effect; nearly all actives have a fitted effect of over 60% in size
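AlphaScreen displacement: compounds (up to 110uM) incubated 30 min at room temperature with a preformed 50 nM BAZ2B/50 nM biotinylated H3K14Ac peptide complex in PBS pH 7.4 with Tween-20. Donor and acceptor beads at 10 ug/mL final added, 20 min light-protected before reading.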
L3MBTL1 inh = qHTS Assay for the Inhibitors of L3MBTL1. Lethal(3)malignant brain tumor-like protein 1 (Homo sapiens), Q9Y468. Potency, µM (top dose mostly 57.1 µM), inactives show top-dose activity, negative = inhibition, most hits filed as inhibitors. actives 0.66% (n = 230,000). AlphaScreen L3MBTL1–H3K9me1 peptide binding; further: on the % scale 0 is the no-effect control and ±100 the full control effect; nearly all actives have a fitted effect of over 60% in size
Target sequence (Q9Y468 whole entry, looked up): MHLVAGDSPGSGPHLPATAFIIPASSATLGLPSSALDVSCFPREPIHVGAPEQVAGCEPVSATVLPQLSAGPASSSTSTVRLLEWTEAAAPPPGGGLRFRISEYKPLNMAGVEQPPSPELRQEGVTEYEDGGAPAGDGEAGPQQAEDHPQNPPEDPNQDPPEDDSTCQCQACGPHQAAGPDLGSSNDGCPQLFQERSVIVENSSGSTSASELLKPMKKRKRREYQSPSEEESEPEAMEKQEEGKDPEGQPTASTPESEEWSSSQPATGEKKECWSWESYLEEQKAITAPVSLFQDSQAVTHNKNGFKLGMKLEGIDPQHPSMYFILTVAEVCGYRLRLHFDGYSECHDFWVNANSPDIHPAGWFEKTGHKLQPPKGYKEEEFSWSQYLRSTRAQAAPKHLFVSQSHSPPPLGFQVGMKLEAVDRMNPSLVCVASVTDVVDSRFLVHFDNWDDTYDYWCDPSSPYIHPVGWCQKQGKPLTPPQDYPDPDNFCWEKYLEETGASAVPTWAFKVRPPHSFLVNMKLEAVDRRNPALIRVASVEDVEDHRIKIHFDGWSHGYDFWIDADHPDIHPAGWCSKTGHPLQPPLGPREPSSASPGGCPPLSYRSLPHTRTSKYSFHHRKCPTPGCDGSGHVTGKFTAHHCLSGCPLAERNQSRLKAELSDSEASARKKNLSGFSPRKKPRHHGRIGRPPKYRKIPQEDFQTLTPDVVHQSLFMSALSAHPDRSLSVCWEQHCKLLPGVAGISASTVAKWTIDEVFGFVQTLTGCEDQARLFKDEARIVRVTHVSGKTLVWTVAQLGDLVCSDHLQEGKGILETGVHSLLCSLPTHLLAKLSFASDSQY
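AlphaScreen assay: L3MBTL1 (50 nM final) was preincubated 30 min at room temperature with biotinylated H3(1-15)K9me1 peptide (75 nM final), then 30 min with library compounds; streptavidin donor and nickel chelate acceptor beads (10 ug/mL final) added, 30 min dark.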
G9a inh = qHTS Assay for Inhibitors of Histone Lysine Methyltransferase G9a; AID 504332, 2011; Histone-lysine N-methyltransferase EHMT2 (Homo sapiens), Q96KQ7; actives 8.8% (n = 350,000); Potency, µM (series often up to 102 µM), without a hit: at the highest dose activity, negative = inhibition, usual class: inhibitors; G9a H3K9 monomethylation, AlphaScreen, 2 h; further: on the % scale 0 is the no-effect control and ±100 the full control effect; nearly all actives have a fitted effect of over 75% in size
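G9a (20 nM) preincubated 15 min RT with compounds, then 500 nM biotinylated H3K9 peptide and 20 uM SAM added; 2 h RT reaction. Monomethyl-H3K9 product detected by AlphaScreen with anti-H3K9me1 antibody, streptavidin donor and anti-rabbit IgG acceptor beads.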
Sfp PPTase inh = qHTS Assay for Inhibitors of Bacillus subtilis Sfp phosphopantetheinyl transferase (PPTase); Potency, µM, without a hit: largest response in the series, negative = inhibition, usual class: inhibitors; Biochemical Sfp PPTase activity, qHTS; 4'-phosphopantetheinyl transferase ffp (Bacillus subtilis), Q9F4F7; AID 1490, 2009; actives 3.5% (n = 310,000);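 further: the enzyme is Sfp with the accession as filed and its product quenches rhodamine fluorescence; 0% = enzyme reaction without inhibitor and -100% = no enzyme wells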
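Step 1, compound plus 15 nM Sfp-PPTase, 15 min, room temperature. Step 2, add rhodamine-CoA (5 uM) and BHQ-2-YbbR (12.5 uM). Step 3, read 525/598 nm fluorescence at 0 and 30 min.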
JMJD2A Tudor inh = qHTS Assay for Inhibitors of JMJD2A-Tudor Domain; Lysine-specific demethylase 4A (Homo sapiens), O75164; AlphaScreen JMJD2A-Tudor / H3K4me3 peptide binding; Potency, µM (titrated, usually from 114 µM), inactives show at the highest dose activity change, negative = inhibition, usual class: inhibitors; actives 4.4% (n = 390,000); AID 504339, 2011; further: on the % scale 0 is the no-effect control and ±100 the full control effect; nearly all actives have a fitted effect of over 50% in size
HP1b binding inh = HTS for Inhibitors of HP1-beta Chromodomain Interactions with Methylated Histone Tails | AlphaScreen HP1-beta / biotin-H3K9me3 peptide binding | Potency, µM (top dose mostly 114 µM), inactives show top-dose activity change, negative = inhibition, usual class: inhibitors | actives 0.56% (n = 390,000) | AID 540317, 2011; further: nearly all actives have a fitted effect of over 70% in size
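Compound inhibition of the preformed complex between 50 nM HP1-beta and 50 nM biotinylated H3K9me3 peptide was read by AlphaScreen. Buffer was PBS pH 7.4 with 0.01% Tween-20. Incubations ran 30 min at room temperature, with 10 ug/mL donor/acceptor beads.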
Starred values were filed as active, the others as inactive; ? = inconclusive; nt = no result shown; [ ] = another dose, or the depositor's remark. The call rests on the fitted dose curve; in most records, active means well fitted curve in the direction sought with a large enough effect; inconclusive means small, poorly fitted or top-dose-only effect, or another doubt; inactive means no such curve, though single readings can be large; an effect the other way counts as inactive or inconclusive. Potency means the concentration at half of the fitted maximal effect.

SMILES	BAZ2B inh	L3MBTL1 inh	G9a inh	Sfp PPTase inh	JMJD2A Tudor inh	HP1b binding inh
Cc1[nH]n(-c2ccccc2)c(=O)c1N=Nc1cccc([N+](=O)[O-])c1	?	-3%	nt	11%	?	-9%
O=[N+]([O-])c1cccc(S(=O)(=O)Nc2ccc(-c3ccc(N4CCCC4)nn3)cc2)c1	-28%	2%	-45%	nt	-25%	11%
Cc1cc(C)c(C(=O)C(C)OC(=O)c2ccccn2)cc1C (configuration not stated)	79µM*	nt	?	-23%	50µM*	9%
O=C(CSc1nc2ccccc2c(=O)[nH]1)c1ccc(O)c(O)c1	-8%	-5%[11.4 µM]	5%[12.7 µM]	-13%	56µM*	-58%
O=C(CSC1=NS(=O)(=O)c2cc(Cl)ccc2N1)Nc1cccc(F)c1	10%	0%	-9%	nt	-5%	33%
CC1(C)CC(Cc2nc(=S)[nH][nH]2)C(=O)O1 (configuration not stated)	?	37%	1.8µM*	20µM*	50µM*	24%
COC(=O)Cc1[nH]nc2c1C1(C(=O)N(Cc3ccccc3)c3ccccc31)C(C#N)=C(N)O2 (configuration not stated)	-3%	1%	0%[12.7 µM]	16%	6%	39%
CC1CCCN(CCCOc2ccccc2-c2ccccc2)C1 (configuration not stated)	40µM*	-2%[11.4 µM]	11µM*	-19%	1.1µM*	?
C#CCN(Cc1ccco1)C(=O)c1cc(COc2ccc(F)cc2Cl)on1	71µM*	-22%	nt	13µM*	-13%[11.4 µM]	63%
Cc1ccc(S(=O)(=O)NCc2ccc(C(=O)NCCCN3CCC(Cc4ccccc4)CC3)cc2)cc1	-38%	nt	-32%	1%	-13%	10%
Cc1nc(CN(C)c2ncnc3ccc(-c4ccc5c(c4)OCO5)cc23)cs1	nt	nt	nt	nt	89µM*	nt
Cc1ccc(C(=O)N/C(=C/c2ccco2)C(=O)N2CCC(C)CC2)cc1	-16%	nt	18µM*	56µM*	-25%	3%
Cc1cccc(NC(=O)CCCc2ccccc2)c1	9%	nt	33%	-2%	32%	50%
c1ccc(-c2cc(-c3nc4ccccc4[nH]3)c3ccccc3n2)cc1	-28%	-2%	13%	6%	-17%	32%
N#Cc1c(Cl)nsc1NN	14µM*	?	7.1µM*	40µM*	50µM*	45µM*
Clc1ccccc1-c1nccc(-n2ccnc2)n1	nt	nt	nt	-27%	nt	nt
COc1cc2c(cc1NC(=S)Nc1cccc3ccccc13)oc1ccccc12	79µM*	nt	?	?	?	?
Cc1cccc(C(=O)NNC(=O)/C=C/C(=O)O)c1	-1%	nt	35µM*	-6%	-19%	47%
CC(C)Cn1c(-c2ccc(S(=O)(=O)N3CCCC3)cc2)csc1=Nc1ccccc1	?	nt	8.9µM*	nt	?	-16%
Cc1noc(NS(=O)(=O)c2ccc(NC(=O)COc3ccccc3Br)cc2)c1C	-15%	nt	4%[59 µM]	nt	-24%	18%
CNC(=O)[C@H]1O[C@@H](n2cnc3c(N)ncnc32)[C@H](O)[C@@H]1O	nt	nt	37%[59 µM]	14%	nt	nt
C#CCOCCOCCOCCNc1nc(N2CCN(C(=O)[C@H]([C@@H](C)CC)n3cc(CCCN=C(N)N)nn3)CC2)nc(N2CCN(C(=O)[C@H](C)n3cc(CCCN=C(N)N)nn3)CC2)n1	?	-3%	40µM*	4%	-31%	19%
Cn1c(=O)oc2cc(S(=O)(=O)NCc3ccccn3)ccc21	-39%	nt	13µM*	-13%	-13%	13%
CN(C)C(=O)CN1C(=O)c2cccc3cccc1c23	25%	33%	nt	-21%	1%	35%
Cn1cccc1C(=O)N1CCC2(CCCN(C(c3ccccc3)c3ccccc3)C2)CC1	nt	nt	-5%[12.7 µM]	4%	nt	nt
SMILES	BAZ2B inh	L3MBTL1 inh	G9a inh	Sfp PPTase inh	JMJD2A Tudor inh	HP1b binding inh
CC(OC(=O)CCc1nc2ccccc2c(=O)[nH]1)C(=O)c1ccc(Br)cc1 (configuration not stated)	0%	1%	-2%	-6%	-18%	26%
Cc1ccc(C)c(NC(=O)CSc2n[nH]c(-c3ccncc3)n2)c1	-2%	0%	-34%[59 µM]	5%	9%	48%
Cc1ccc(OCCNC(=O)c2cccc(S(=O)(=O)N3CCN(C)CC3)c2)cc1	11%	8%	0%[12.7 µM]	nt	-8%	28%
COc1cc(C=C(c2nc3ccccc3s2)c2nc3ccccc3s2)cc(OC)c1O	22µM*	-27%	6.3µM*	-12%	56µM*	?
O=C1/C(=C\c2ccc(O)cc2)SC(=S)N1/N=C/c1ccc(O)cc1	?	-18%	nt	0%	-32%	-8%
CCOC(=O)c1c(C)n(C(=O)c2ccco2)c(=O)n1C(=O)c1ccco1	-4%	5%	56µM*	-5%	-32%	26%
Cc1ccc(/C=N/n2c(-c3cccnc3)n[nH]c2=S)s1	-7%	9%	0.79µM*	35µM*	4.5µM*	-9%
O=C(c1cccc(OC2CCN(C3CCCC3)CC2)c1)N1CCCCCCC1	-8%	-1%	-37%	18%	-2%	38%
COC(=O)c1ccc(/C=N/Nc2nc(-c3ccc(Cl)cc3Cl)cs2)cc1	-36%	4%	50µM*	10%	nt	nt
O=C(Nc1ccc(F)c(Cl)c1)c1ccc2c(Cl)c3c(nc2c1)CCCC3	1%	nt	-30%[59 µM]	nt	-5%	22%
O=C(CSc1cccc[n+]1[O-])Nc1ccc2c(c1)OCCO2	-5%	-1%	25%[0.0925 µM]	19%	-8%	36%
S=c1[nH]nc(C2CCCCC2)n1/N=C/c1ccc(Br)cc1	-3%	nt	10µM*	?	-2%	19%
CC(C)C[C@@H](CN)NC(=O)c1nc[nH]c1C(=O)N[C@@H](Cc1c[nH]c2ccccc12)C(=O)CNC[C@H](C)NC(=O)c1nc[nH]c1C(=O)N[C@@H](C)C(=O)O	nt	nt	nt	nt	56µM*	14%
Cc1nn(C)cc1C(C)NC(=O)c1cc(COc2ccc(F)c(F)c2)on1 (configuration not stated)	-18%[57.1 µM]	nt	9%	7%	-14%	42%
O=[N+]([O-])c1ccccc1C(O)Cc1ccccn1 (configuration not stated)	nt	nt	nt	nt	-6%	5%
C[C@H](NC(=O)c1nc[nH]c1C(=O)N1CCNCC1)C(=O)OCc1ccccc1	56µM*	3%	-7%[2.33 µM]	nt	35µM*	9%
OCCNc1nc(-c2ccccc2)nc2ccccc12	-4%	-8%	-2%	26%	-13%	3%
C#CCOCCOCCOCCNc1nc(N2CCN(C(=O)C([C@@H](C)O)n3cc([C@@H](N)CCCCN)nn3)CC2)nc(N2CCN(C(=O)[C@H](CCCCN)n3cc([C@@H](N)CC(N)=O)nn3)CC2)n1 (some centres not stated)	nt	2%	nt	nt	79µM*	13%
CCOC(=O)c1[nH]c(=S)n(Cc2ccccc2)c1C(=O)OCC	nt	nt	nt	nt	3.2µM*	?
O=[N+]([O-])c1ccc(CSc2nc3ccccc3[nH]2)cc1	-38%	3%	28µM*	-2%	-11%	21%

Screening results as filed in PubChem.
